Artemis endo inh: Artemis (human) endonuclease inhibition; Q96SD1; recombinant Artemis, quenched FAM hairpin cleavage fluorescence; inhibition, % at 10 µM; actives 0.78% (n = 30,000); AID 686954;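 active means at 10 µM dose, at least 30% inhibition, measured as corrected fluorescence normalized to stimulator and neutral control wells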
Target sequence (Q96SD1 whole entry, looked up): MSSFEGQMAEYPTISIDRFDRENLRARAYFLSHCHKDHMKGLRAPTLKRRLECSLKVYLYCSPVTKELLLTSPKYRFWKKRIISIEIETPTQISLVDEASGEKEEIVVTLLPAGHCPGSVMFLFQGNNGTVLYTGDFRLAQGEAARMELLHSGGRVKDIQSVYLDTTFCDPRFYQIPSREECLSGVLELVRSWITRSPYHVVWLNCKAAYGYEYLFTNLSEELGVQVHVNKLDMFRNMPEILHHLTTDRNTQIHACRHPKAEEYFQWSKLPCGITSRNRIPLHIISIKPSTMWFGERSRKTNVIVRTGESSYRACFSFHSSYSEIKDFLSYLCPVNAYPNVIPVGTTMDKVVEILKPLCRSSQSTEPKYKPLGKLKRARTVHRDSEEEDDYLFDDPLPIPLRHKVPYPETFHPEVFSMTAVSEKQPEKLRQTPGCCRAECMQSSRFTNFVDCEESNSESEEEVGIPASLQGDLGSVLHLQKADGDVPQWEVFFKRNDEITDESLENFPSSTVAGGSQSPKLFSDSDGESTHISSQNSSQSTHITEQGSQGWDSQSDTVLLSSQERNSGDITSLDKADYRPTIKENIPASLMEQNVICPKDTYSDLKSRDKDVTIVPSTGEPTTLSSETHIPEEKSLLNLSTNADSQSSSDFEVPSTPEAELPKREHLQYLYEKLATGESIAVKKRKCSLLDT
The depositor's hits bear a star. Many of the other results were omitted from the sample, so hits are more common in it than they were.

SMILES	Artemis endo inh
COC(=O)c1ccc(C2/C(=C(/O)c3ccc(OC(C)C)cc3)C(=O)C(=O)N2c2cc(C)on2)cc1 (stereo not given)	32*
C/C(CC(=O)Nc1ccccn1)=N\NC(=O)C(=O)Nc1cccc(C)c1	1
Cn1c(Oc2ccccc2)c(C=O)c2ccccc21	-7
Cc1cc(C)n(-c2nc(C)nc(NCc3ccccc3)n2)n1	-2
CCOc1ccc(CCNS(=O)(=O)c2cccc3nsnc23)cc1OCC	-6
S=c1[nH]nc(CSc2nc3ccccc3s2)n1C1CCCCC1	21
C=CCOC(=O)C1=C(C)NC(SC)=C(C#N)C1c1ccc(OCC)cc1 (stereo not given)	0
CCOc1ccccc1N1Cc2ccccc2C1	20
CCN1CCc2nc(NC(=O)CC(c3ccccc3)c3ccccc3)sc2C1	39*
O=C(O)CC(C(=O)O)c1cn(Cc2ccccc2)c2ccccc12 (stereo not given)	2
Cc1nnc(C)n1/N=C/c1cccn1C	2
CCOc1ccccc1N1CCN(C(=O)C(F)(F)F)CC1	-4
O=C1c2ccncc2C(=O)N1Cc1cccc(Cl)c1	4
CNC(=S)N(Cc1ccc(OC)cc1)C1CC(=O)N(c2ccc(OC)cc2)C1=O (stereo not given)	0
O=C(CSc1nc2ccccc2[nH]1)NCCN1CCCCC1	-2
Cc1[nH]n(-c2ccccc2)c(=O)c1C=Nc1cnc2ccccc2c1	0
Cc1nc2ccc(NC(=O)c3cccc(S(=O)(=O)N4CC(C)OC(C)C4)c3)cc2s1 (stereo not given)	-10
[N-]=[N+]=CC(=O)c1ccnc(C(=O)C=[N+]=[N-])c1	-1
COC(=O)c1sc2ccccc2c1-n1cccc1C(=O)C(=O)Nc1ccc(Cl)cc1	3
NS(=O)(=O)c1ccc(NC(=O)CN2CCN(Cc3ccccc3)CC2)cc1	-7
Nc1[nH]nc2nc(NCc3ccccc3)c3c(c12)CCN(Cc1ccccc1)C3	-3
O=[N+]([O-])c1ccc(/C=N/Nc2nc(-c3ccccc3)c3cc(Br)ccc3n2)o1	58*
Cc1ccc(C(=O)c2c(C)oc3c2C(=O)C(=O)c2ccccc2-3)cc1	55*
CCCCN(CCCC)Cc1cc2ccccc2c2c1COC2	-8
C(=N\N1CCN(C2c3ccccc3-c3ccccc32)CC1)/c1cccnc1	8
SMILES	Artemis endo inh
CC(NCc1ccc2c(c1)OCO2)C(=O)NC1CCCc2ccccc21 (stereo not given)	-1
CCCSc1nc2sc3c(c2c(=O)[nH]1)CCN(Cc1ccccc1)C3	21
N#Cc1c(N2CCCC2)nc(N)c2c(N)nc(N3CCCC3)cc12	67*
CCN1CCN(C(=O)CN2C(=O)c3cccc4cccc2c34)CC1	-10
Cc1ccc(C)c(S(=O)(=O)NC(CCC(N)=O)C(=O)O)c1 (stereo not given)	0
C1CCC(c2nn3c(-c4n[nH]c5c4CCC5)nnc3s2)CC1	6
O=C(Nc1ccc(-c2noc(-c3cccs3)n2)cc1)c1cccnc1	3
O=C(NC(C(=O)N/N=C/c1c2ccccc2cc2ccccc12)c1n[nH]c(=O)c2ccccc12)c1ccccc1 (stereo not given)	44*
O=C(OCC(=O)N1CCCCCC1)c1cccs1	8
COc1ccc(C(=O)c2c[nH]c(C(=O)NCc3cccs3)c2)cc1	-6
Cc1nc(NC(=O)c2cc3c(C)nn(-c4ccccc4)c3s2)sc1C(=O)Nc1ccccc1	83*
CCOC(=O)c1c(C)oc(/N=C/c2ccccc2O)c1C#N	0
COCC(COCCCNC(=O)Nc1ccc(Br)cc1)OC (stereo not given)	0
Cc1cccc(NC(=O)c2sc3nc4c(c(-c5cccs5)c3c2N)CN(C)CC4)c1	40*
O=C(N/N=C/C=C/c1ccccc1)c1cc2c(ccc3ccccc32)o1	20
CCOC(=O)C(C)n1ncn2cccc2c1=O (stereo not given)	33*
CCCCn1c(-c2ccco2)nc2ccccc2c1=O	2
N=c1c(C(=O)NCc2ccc(F)cc2)cc2c(=O)n3ccccc3nc2n1Cc1ccco1	29
c1ccc(-c2nc(NCc3ccco3)c3ccccc3n2)nc1	64*
c1ccc(-c2nc3c(ccc4ccccc43)[nH]2)nc1	44*
O=C(O)c1ccccc1C(=O)c1cccs1	-3
CCOc1nc(NCc2ccco2)nc(Nc2ccc(OC)cc2)n1	5
Cc1nc(=S)n(-c2ccccc2)[nH]1	-5
CN(C)S(=O)(=O)c1cccc(C(=O)NCc2cccs2)c1	-7
COc1cccc(C(=O)N/N=C(/c2ccccc2)c2ccccn2)c1	8
SMILES	Artemis endo inh
CCOC(=O)/C(N)=C/c1ncc(C(F)(F)F)cc1Cl	1
O=c1[nH]c2cc3c(cc2cc1CN(Cc1ccccc1)Cc1nnnn1Cc1ccco1)OCCO3	27
CC1=NOC(=O)/C1=C\c1ccc(-c2cccc(Cl)c2)o1	28
Cc1nn(C)c(C)c1CN(C)C(=O)CCCC(=O)O	-6
CCOC(=O)/C(C#N)=C\C1=C(N2CCCC2)CC(C)(CC)OC1 (stereo not given)	8
Nc1ccc2nc(-c3ccccn3)[nH]c2c1	45*
CCNC(=O)c1cc2c(=O)n3cccc(C)c3nc2n(Cc2ccc(C)cc2)c1=N	7
CCC(c1nnnn1Cc1ccco1)N(CCc1ccccc1)Cc1cc2cc(C)ccc2[nH]c1=O (stereo not given)	14
Cc1cccc(C)c1NC(=O)CN1C(=O)S/C(=C\c2cccn2-c2cccc(C(=O)O)c2)C1=O	22
Cc1cc(C)cc(COn2ccnc2)c1	4
CN(CCOC(=O)c1ccc2c(c1)OCCO2)Cc1ccccc1	0
COC(=O)[C@@H]1[C@@H](C#N)C2(c3ccccc3-c3ccccc32)N(c2ccc(Cl)cc2)N1C#N	40*
CCNC(=O)CN1c2cccc3cccc(c23)S1(=O)=O	8
O=C(O)C(=O)/C(=C\c1ccccc1)c1ccc2ccccc2n1	-8
O=C(Nc1c(Cl)cc(Cl)cc1C(=O)NCc1cccnc1)c1ccc(Cl)cc1Cl	0
CC(C)(C)NC(=O)NC(=O)COC(=O)c1cc(=O)[nH]c2ccccc12	3
CCN(CC)CC(=O)NCc1cc(-c2ccc(OC)cc2)no1	-4
COc1cccc(/C=N/NC(=O)c2ccc(-c3ccccc3)cc2)c1O	13
O=C(Cc1ccccc1)NC(Nc1ccccc1)C(Cl)(Cl)Cl (stereo not given)	31*
CCc1ccc(/C=C/C(=O)c2c(C)cc(C)[nH]c2=O)cc1	2
COc1ccc(C(=O)c2c(C(F)(F)F)oc3c2C(=O)c2ccccc2C3=O)cc1OC	36*
CC(=O)/C=C(\C)NCCNc1c(F)c(F)c(CO)c(F)c1F	-2
Cn1c(Br)nc2c1c(=O)n(CC(O)COc1ccccc1)c(=O)n2C (stereo not given)	1
O=[N+]([O-])c1cccc(-c2ccc(/C=N/NC(=S)Nc3ccccc3)o2)c1	16
CCN(CC)C(=O)C(=O)N/N=C/c1cccs1	53*
SMILES	Artemis endo inh
CN(C)S(=O)(=O)c1ccc(C(=O)OCC(=O)c2ccc(OC(F)F)cc2OC(F)F)cc1	-13
Cc1ccc(/C=N\NC(=O)C2COc3cc4ccccc4cc3O2)o1 (stereo not given)	4
COc1ccc(C2CC2/C(=N/OC(=O)c2cccs2)c2ccccc2)cc1 (stereo not given)	3
O=C(NCC1c2ccccc2CCN1C(=O)CN1C(=O)c2ccccc2C1=O)C1CCCCC1 (stereo not given)	-3
CN1CCN(C(=O)CSc2nc(-c3cccs3)ccc2C#N)CC1	-3
COc1cc(Cl)c(C)cc1NC(=O)COC(=O)c1cnc(C)cn1	-3
CC(OC(=O)c1cccc(NS(C)(=O)=O)c1)C(=O)Nc1ccc(N2CCOCC2)cc1 (stereo not given)	7
